The structures appear in SMILES notation. Records with an inconclusive call do not appear. Calls of active or inactive are those of the source. Unless noted, calls follow the shape of the dose curve; as a rule, active = well fitted curve in the direction sought with a large enough effect; inconclusive = small, poorly fitted or top-dose-only effect, or another doubt; inactive = no such curve, though single readings can be large; an effect the other way counts as inactive or inconclusive.

The target of assay [1] is Cytochrome P450 3A4 (Homo sapiens) (UniProt P08684). As to the kind of experiment: qHTS Assay for Inhibitors and Substrates of Cytochrome P450 3A4 (AID 884). Also: nearly all actives have a fitted effect of over 50% in size. Also: potency is read from the fitted curve at half-maximal effect. As to activity change, negative = inhibition: % is scaled to controls: 0 for no effect and ±100 for the full control effect. The method in brief: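 Luminescent readout of luciferin produced by CYP3A4 (20 nM) dealkylation of Luciferin-PPXE, 25 uM (its KM). NADPH-driven reaction ran 60 min at RT after 10 min compound preincubation; data scaled to 57 uM ketoconazole as 100% inhibition.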
Cytochrome P450 3A4 (Homo sapiens), sequence (P08684 whole entry, looked up): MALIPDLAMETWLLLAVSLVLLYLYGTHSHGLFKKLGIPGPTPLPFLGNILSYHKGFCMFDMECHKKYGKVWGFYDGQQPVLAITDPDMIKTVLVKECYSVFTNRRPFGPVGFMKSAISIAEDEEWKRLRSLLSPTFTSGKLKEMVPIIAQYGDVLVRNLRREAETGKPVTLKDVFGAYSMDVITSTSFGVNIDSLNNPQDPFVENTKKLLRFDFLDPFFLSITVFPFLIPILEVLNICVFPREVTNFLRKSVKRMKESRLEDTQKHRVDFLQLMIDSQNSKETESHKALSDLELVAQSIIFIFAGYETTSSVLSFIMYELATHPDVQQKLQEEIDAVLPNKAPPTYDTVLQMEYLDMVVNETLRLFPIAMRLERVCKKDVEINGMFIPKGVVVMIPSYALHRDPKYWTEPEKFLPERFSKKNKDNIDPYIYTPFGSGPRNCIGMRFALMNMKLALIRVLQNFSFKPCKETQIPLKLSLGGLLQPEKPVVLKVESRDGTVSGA
Background: In qHTS, concentration-response curves come from the screen itself.

A short description of assay [2]: Confirmation and Secondary Assay for Modulators of Hemoglobin Beta Chain Splicing at IVS2 654 locus (AID 910).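 Also: HeLa cells stably carrying EGFP split by mutant beta-globin IVS2-654 intron; per-well total GFP intensity by laser scanning cytometry after 2-day treatment; % of control where 0% means no effect.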 The method in brief:
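Readout: per-well total peak green fluorescence (488 nm ex, 500–520 nm em) from objects 5–250 µm, reflecting correct splicing of an EGFP-654 reporter. Compounds were applied for 2 days at 37 °C to overnight-plated HeLa EGFP-654 cells; controls were DMSO and 500 nM IVS2-654 PNA.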

The nature of assay [3]: Confirmation and Secondary Assay for Modulators of Hemoglobin Beta Chain Splicing at IVS2 705 locus (AID 930).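 Also: HeLa cells stably expressing the EGFP-705 splicing reporter; GFP fluorescence per well restored by corrected splicing of the IVS2-705 intron in EGFP; % of control where 0% means no effect.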 The method in brief: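 Fluorescence gain (488 nm laser, 500-520 nm PMT) reflects restored correct splicing of a mutant IVS2-705 intron inside EGFP in stably transfected HeLa cells after 2-day compound treatment.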
Assay [4] can be described thus: qHTS Assay for Lipid Storage Modulators (AID 1519; calls by dose curve; as to activity change, negative = inhibition: % is scaled to controls: 0 for no effect and ±100 for the full control effect). The settings on record: Drosophila S3 cells, BODIPY lipid droplet/cell ratio, laser cytometry, cells loaded with oleic acid; for activity change, negative = inhibition: at 57.5 µM (top of the series). The method in brief:
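Cells seeded at 5,000 per well were treated with compounds over a concentration series and loaded with oleic acid (400 uM, as added). Lipid droplet fluorescence (488 nm excitation, 500-530 nm channel) was read by laser-scanning cytometry and normalized to 20 uM Triacsin C.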

The target in assay [5] is DNA dC->dU-editing enzyme APOBEC-3G (Homo sapiens) (UniProt Q9HC16). Description: qHTS for inhibitors of Vif-A3G interactions: Validation (AID 588379). Also: 0% is about no effect. The method in brief:
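Yellow fluorescence (Ex 488, Em 500-530) of Vif-coexpressing HeLa A3G-eYFP cells, scanned by Acumen cytometer, reports blocked A3G degradation. Cells plated at 700/well overnight at 37 deg C before compound addition, then a further overnight compound incubation at 37 deg C.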

For assay [6], the target named is Ubiquitin carboxyl-terminal hydrolase 1 (Homo sapiens) (UniProt O94782). Description: Inhibitors of USP1/UAF1: Pilot qHTS (AID 504865). Also: potency is read from the fitted curve at half-maximal effect; nearly all actives have a fitted effect of over 35% in size. The method in brief:
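USP1/UAF1 complex (1nM) preincubated with compound 15 min at room temperature, then Ub-Rho substrate (150nM final) added. Fluorescence read kinetically at 480/540 nm, 6 reads every 60 seconds. Buffer: 50mM HEPES pH 7.8, 0.5mM EDTA, 0.1 mg/ml BSA, 1mM TCEP, 0.01% Tween-20.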

Assay [7] addresses Cytochrome P450 3A4 (Homo sapiens) (UniProt P08684). As to the kind of experiment: qHTS Assay for Activators of Cytochrome P450 3A4 (AID 885). Also: nearly all actives have a fitted effect of over 65% in size. The method in brief:
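Human CYP3A4 dealkylates Luciferin-PPXE to luciferin, which luciferase detection converts to light. Substrate was at its KM (25uM), buffer 200mM KPO4, reaction 60 min at RT.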

Setting [8] is: measured here: cell count channel max response.
The mark [9] stands for this setting: measured here: lipid channel max response.

DNA dC->dU-editing enzyme APOBEC-3G (Homo sapiens), sequence (Q9HC16 whole entry, looked up): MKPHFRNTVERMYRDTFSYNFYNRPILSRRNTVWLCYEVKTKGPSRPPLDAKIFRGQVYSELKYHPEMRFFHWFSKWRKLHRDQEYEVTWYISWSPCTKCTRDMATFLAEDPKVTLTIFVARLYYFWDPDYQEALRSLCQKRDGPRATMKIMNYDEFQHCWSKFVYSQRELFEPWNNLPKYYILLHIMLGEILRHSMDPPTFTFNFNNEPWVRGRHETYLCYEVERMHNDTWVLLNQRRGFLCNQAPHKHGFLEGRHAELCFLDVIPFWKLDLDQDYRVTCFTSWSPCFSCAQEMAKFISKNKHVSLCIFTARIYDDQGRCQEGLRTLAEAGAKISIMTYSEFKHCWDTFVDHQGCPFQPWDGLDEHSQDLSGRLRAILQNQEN
Ubiquitin carboxyl-terminal hydrolase 1 (Homo sapiens), sequence (O94782 whole entry, looked up): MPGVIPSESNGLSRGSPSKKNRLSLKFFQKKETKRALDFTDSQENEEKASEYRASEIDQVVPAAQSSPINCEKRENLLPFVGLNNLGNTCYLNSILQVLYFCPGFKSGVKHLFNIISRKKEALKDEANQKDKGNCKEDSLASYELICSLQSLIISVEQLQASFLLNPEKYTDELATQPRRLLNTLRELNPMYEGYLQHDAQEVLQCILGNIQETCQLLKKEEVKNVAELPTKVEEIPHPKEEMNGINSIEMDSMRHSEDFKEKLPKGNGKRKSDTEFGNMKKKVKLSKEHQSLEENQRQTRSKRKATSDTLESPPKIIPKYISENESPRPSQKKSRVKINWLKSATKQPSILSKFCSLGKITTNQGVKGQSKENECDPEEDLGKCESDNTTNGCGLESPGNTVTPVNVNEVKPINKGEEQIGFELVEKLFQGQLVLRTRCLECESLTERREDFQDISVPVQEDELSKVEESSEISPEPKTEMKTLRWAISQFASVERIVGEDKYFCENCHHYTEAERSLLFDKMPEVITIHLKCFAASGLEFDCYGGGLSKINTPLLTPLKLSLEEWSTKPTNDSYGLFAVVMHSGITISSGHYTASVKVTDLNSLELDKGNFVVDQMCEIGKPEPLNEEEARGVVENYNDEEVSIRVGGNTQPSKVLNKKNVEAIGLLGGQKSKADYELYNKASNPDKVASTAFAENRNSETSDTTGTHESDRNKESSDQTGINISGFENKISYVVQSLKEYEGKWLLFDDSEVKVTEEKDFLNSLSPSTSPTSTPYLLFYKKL

Turning to `COc1cc2c(cc1OC)C(C)NCC2` (stereo not given), the Potency result in assay [1], in assay [2] and in assay [3] was “inactive” throughout. For the same compound, in assay [4], the activity change, negative = inhibition was 4.92% (inactive). Also, the max response in assay [4] (setting [8]) was 20%; in assay [4] (setting [9]), 26%. For the same compound, the call in assay [5] was inactive.

`COc1c(CC=C(C)C)c2c(c3oc(=O)c(-c4ccc(O)cc4)c(O)c13)C=CC(C)(C)O2`: the Potency entry in assay [2] and in assay [3] was “inactive” each time. In addition, the activity change, negative = inhibition in assay [4] was 3.02% (inactive). In addition, the max response was determined as 14.5% in assay [4] (setting [8]) and 15.5% in assay [4] (setting [9]). The Potency in assay [6] was 79.4 µM (active).

With `C=C1C2CC[C@@]3(C)C(c4ccoc4)OC(=O)C[C@@]13OC1CC(=O)C(C)(C)C(C(OC(C)=O)C(=O)OC)[C@@]12C` (stereo not given in full), the Potency in assay [1] is 1 µM (active). Moreover, the Potency entry in assay [7], in assay [2] and in assay [3] was “inactive” each time. Also, in assay [4], the activity change, negative = inhibition is 1.36% (inactive). Further, the max response in assay [4] (setting [8]) was 4.29%; in assay [4] (setting [9]), 7.56%.

Consider `C=C1C/C(=C/C)C(=O)O[C@@H]2CCN3CC=C(COC(=O)[C@]1(C)O)[C@@H]23`, for which the activity change, negative = inhibition in assay [4] was 3.16% (inactive). The max response turned out to be 6.54% in assay [4] (setting [8]) and 10.1% in assay [4] (setting [9]). Besides, the outcome in assay [5] was inactive.

On to `CCC12CCCN3CCC4(c5ccc(OC)c(O)c5N(C(C)=O)C4CC1)C32` (stereo not given), for which, in assay [1], the Potency was 15.8 µM (active). Also, the Potency result in assay [7] was “inactive”. The activity change, negative = inhibition in assay [4] was -0.564% (inactive). In addition, the max response in assay [4] (setting [8]) worked out at 14.6%; in assay [4] (setting [9]), 12.8%. Moreover, the compound was classed as inactive in assay [5].

The values above are taken from PubChem BioAssay (NCATS).
